Only some compounds are listed: those with a hit (about 2% of all), similar ones and a draw of the others.
CHO-K1 Ca ag – M1 agonist counterscreen hit in parental CHO-K1 cells | Fluo-8 calcium fluorescence; scaled to maximal ATP response, vehicle zero | activation, % at 3 µM | 360,000 compounds, 0.48% hits | AID 602248; in the data active = activation above about 15%;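 also: untransfected CHO-K1 host cells lacking M1 receptor as counterscreen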
M4 PAM – potentiates acetylcholine response at human M4 receptor | CHO-K1 hM4/Gqi5, Fluo-8 calcium fluorescence, ACh EC20; 0% = ACh EC20, 100% = maximal ACh | activation, % at 3 µM | 360,000 compounds, 0.4% hits;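 active = activation above its plate's cutoff, the mean activation of sample wells plus 3 SD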
Target sequence (P08173 whole entry, looked up): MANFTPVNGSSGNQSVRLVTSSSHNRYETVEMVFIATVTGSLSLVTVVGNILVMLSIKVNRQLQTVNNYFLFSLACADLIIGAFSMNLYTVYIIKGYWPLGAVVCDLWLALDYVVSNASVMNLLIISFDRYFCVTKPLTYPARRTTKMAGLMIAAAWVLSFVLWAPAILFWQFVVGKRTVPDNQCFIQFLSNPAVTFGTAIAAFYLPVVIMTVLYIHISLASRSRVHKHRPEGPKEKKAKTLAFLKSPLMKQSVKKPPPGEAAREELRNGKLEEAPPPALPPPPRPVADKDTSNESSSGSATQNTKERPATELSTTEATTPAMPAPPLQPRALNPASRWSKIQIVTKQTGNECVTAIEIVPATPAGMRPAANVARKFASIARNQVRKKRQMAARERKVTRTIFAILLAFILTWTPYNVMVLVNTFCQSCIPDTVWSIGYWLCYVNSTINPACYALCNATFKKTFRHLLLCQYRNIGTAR
CHO-K1 Ca antag – counter-screen for M1 antagonists: effect in parental CHO-K1 cells; inhibition, % at 3 µM; ATP-induced calcium, Fluo-8 fluorescence; 360,000 compounds, 0.6% hits;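 active = inhibition above a per-plate cutoff, the plate's mean sample inhibition plus 3 SD, cut at about 24% in these data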;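 also: 0% = DMSO plus EC80 ATP and 100% = DMSO alone without ATP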
M4 ag – CHRM4 agonism in calcium assay. P08173. CHO-K1 hM4/Gqi5, Fluo-8 calcium fluorescence; vehicle 0%, full acetylcholine response 100%. activation, % at 3 µM. 360,000 compounds, 0.14% hits;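 active = activation above the run mean over all test wells plus 3 SD, cut at about 32% in these data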;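 also: peak over basal fluorescence ratio per well then scaled between controls; 0% = DMSO wells and 100% = acetylcholine at EC100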
M4 antag – CHRM4 antagonism in calcium assay | 360,000 compounds, 0.73% hits | CHO-hM4 cells, ACh EC80, Fluo-8 calcium fluorescence | AID 624125 | inhibition, % at 3 µM;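 active = inhibition above its plate's cutoff, the mean inhibition of sample wells plus 3 SD, cut at about 27% in these data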;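 also: 0% = acetylcholine EC80 with DMSO and 100% = DMSO without agonist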
CHO-K1 Ca PAM – nonselective activator or artifact in parental CHO-K1 calcium assay; ATP EC20, Fluo-8 calcium fluorescence; 0% at ATP EC20, 100% at ATP max; activation, % at 3 µM; 360,000 compounds, 0.02% hits; AID 602247;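 active = activation above the run cutoff, the mean activation of all test compounds plus 3 SD, cut at about 40% in these data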;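 also: peak over basal fluorescence ratio in a 140 s read after ATP addition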
The depositor's hits bear a star; x = no result shown; ! = a repeat was not active.

SMILES | CHO-K1 Ca ag | M4 PAM | CHO-K1 Ca antag | M4 ag | M4 antag | CHO-K1 Ca PAM
O=C(COC(=O)CCC1CCCC1)Nc1ccccc1OC(F)F | 0 | 22* | -5 | 4 | 3 | -7
NCC/C=C1/c2ccccc2CSc2ccccc21 | 1 | -14 | -4 | 7 | 23 | 4
O=S(=O)(NCCC1CC1(Cl)Cl)c1ccccc1 (stereo not drawn) | 1 | -5 | -9 | 2 | -5 | 10
CN(C)CCNC(=O)C(c1ccccc1)c1ccccc1 | 0 | -5 | -1 | 1 | -4 | 10
CCOc1cccc(OCCCCN2CCCCC2)c1 | 0 | -28 | -8 | 0 | 57* | 3
COc1ccc(OCCNC(=O)c2cccc(Oc3ccc(C(F)(F)F)cc3[N+](=O)[O-])c2)cc1 | 0 | -15 | 25* | 3 | 7 | -15
CO/N=C/c1ccc(N2CCN(C(=O)c3ccc(Cl)cc3Cl)CC2)c([N+](=O)[O-])c1 | 12 | -30 | 22 | 31 | 40* | 3
CCN(CC)c1ccc2cc(-c3nc4ccccc4[nH]3)c(=O)oc2c1 | 80* | -19 | 8 | 552* | 25 | -14
CNCCCC1Sc2ccccc2Oc2ccccc21 (stereo not drawn) | 1 | -11 | 19 | 4 | 8 | -8
COc1ccc(CNC(=O)C2CCCN2CCc2ccccc2)cc1OC (stereo not drawn) | 17* | -3 | -20 | 3 | 0 | 11
O=C(c1ccccc1)c1c2c(cc3sc4ccccc4[n+]13)-c1cccc3cccc-2c13 | 24* | -39 | 24* | 33* | 59* | 8
CCc1ccc(S(=O)(=O)Nc2cccc(C3OCCCO3)c2)cc1 | 4 | -2 | 11 | 8 | -3 | -7
CCCN(CC1CC1)c1nc(N)c2c(N)nc(OC)cc2c1C#N | 5 | 10 | 0 | 7 | -6 | 14
CN(C)CCCN1c2ccccc2CCc2ccccc21 | 1 | -17 | 5 | 2 | 70* | 7
OC(CNCc1ccccc1F)(c1ccc(F)cc1)c1ccc(F)cc1 | 3 | -6 | -6 | 1 | -7 | 28
C[C@@H]1CN([C@@H](C)CO)C(=O)CCCn2nncc2CO[C@@H]1CN(C)C(=O)Nc1cccc(C(F)(F)F)c1 | 0 | 1 | 26* | 1 | 3 | -5
CCCCC(CC)CN=C(N)NC(N)=NCCCCCCN=C(N)NC(N)=NCC(CC)CCCC (stereo not drawn) | 3 | -21 | -1 | 40* | 82* | 13
O=c1[nH]c(CSc2nc3ccccc3[nH]2)nc2c1cnn2-c1ccccc1 | 12 | -24 | 12 | 18 | 7 | 3
O=C(COc1ccccc1)Nc1ccncc1 | 3 | -1 | -8 | 4 | 2 | 9
Cc1nc(N(C)C2CCCCC2)c2nnn(Cc3ccc(F)cc3)c2n1 | 0 | -1 | -4 | 0 | -4 | 12
Cn1c(=O)c2[nH]c(CCCCCCCCc3nc4ccccc4[nH]3)nc2n(C)c1=O | 12 | -10 | -3 | 14 | 30* | -11
C=CCN(CC=C)CCOc1cccc2ccccc12 | 0 | 13 | 1 | -3 | -6 | 2
COCCNC(=O)c1cc(-c2ccccc2)nn1Cc1cc(C)no1 | 1 | 9 | -18 | 2 | -6 | 19
COC(=O)c1cc(NC(=O)CN(C)Cc2ccccc2)cc(C(=O)OC)c1 | 1 | 5 | -14 | 2 | 0 | 21
COC(=O)CSc1nc2ccc(NC(=O)c3ccccc3C(=O)N3CCOCC3)cc2s1 | 6 | -2 | 2 | 14 | 1 | 16
SMILES | CHO-K1 Ca ag | M4 PAM | CHO-K1 Ca antag | M4 ag | M4 antag | CHO-K1 Ca PAM
CCCN1CCC(=O)N(CCOc2ccccc2)CC1 | 3 | 0 | 24* | 1 | 3 | -18
O=C(COC(=O)c1ccccc1O)NC12CC3CC(CC(C3)C1)C2 | 0 | -5 | 0 | 2 | 13 | -12
CC(Cc1ccccc1)C(=O)NCc1nc2ccccc2s1 (stereo not drawn) | 0 | 12 | -10 | 1 | -11 | 9
CCN(CC)CCC=C(c1cccs1)c1cccs1 | 0 | -16 | -7 | 3 | 47* | 2
COc1ccccc1NCC(=O)N/N=C/C=C/c1ccccc1 | -1 | -5 | 24* | 0 | 0 | -15
O=C(COc1ccc(-c2ccccc2)cc1)NNC(=O)NC1CCCCC1 | 1 | -21 | -4 | 3 | 87* | -6
COCn1c(-c2ccccc2)nc2ccccc21 | 0 | 29* | -15 | 1 | -3 | 15
CCn1c(O)c(N=NC(=O)c2cccnc2)c2cc(Br)ccc21 | 1 | -6 | -9 | 1 | -1 | 20
CCOC(=O)c1nn(-c2ccc(F)cc2)c(=O)cc1OCC(=O)Nc1cccc(C)c1 | 0 | 24* | 9 | -1 | -26 | 9
COc1ccccc1OCCNC(=O)C1CCN(C(C)=O)CC1 | 1 | -2 | -15 | 2 | -8 | 5
O=CN1Cc2[nH]c3ccccc3c2N(c2ccc(Cl)cc2)C1=O | 0 | -3 | 27* | 0 | 7 | -8
CCC(=O)OCCNc1cc(Sc2nc3ccccc3s2)c2nonc2c1[N+](=O)[O-] | -1 | 8 | 9 | -1 | 21 | 6
CCCC(=O)OCCNc1cc(Sc2nccn2C)c2nonc2c1[N+](=O)[O-] | 0 | -4 | 3 | 2 | 36* | 11
COc1ccccc1/C=C/C(=O)OCCN1C(=O)c2ccccc2C1=O | 4 | -20 | -10 | 9 | 79* | 3
COc1ccc(C(O)(CCN2CCCCC2)C2CCCCC2)cc1 (stereo not drawn) | 0 | -20 | 3 | 0 | 75* | -4
O=C(OCCN1CCCCC1)C1(c2ccccc2)CCCC1 | 2 | -25 | -2 | 1 | 91* | 5
C/C(=N\NC(=O)OC(C)(C)C)c1ccc(-n2ccnc2)cc1 | 1 | 0 | -1 | 3 | -2 | -5
CCc1ccc2c(c1)C1(SC(NC(C)=O)=NN1C(C)=O)C(=O)N2C(C)C (stereo not drawn) | 1 | -1 | -21 | 1 | 4 | 7
CC1(C)CC(=O)C(=Cc2cn(CCC#N)nc2-c2ccc(Cl)cc2)C(=O)C1 | 1 | 20* | -10 | 1 | -6 | 26

Assay outcomes (PubChem BioAssay)
